Screening results from PubChem.
Only some compounds are listed: those with a hit (about 1.8% of all), similar ones and a draw of the others.
GLP1R inv ag = inverse agonists of human GLP-1 receptor; Potency, µM (series often up to 38.3 µM), most hits filed as inhibitors; AID 624417; actives 1.6% (n = 410,000); HEK293 GLP-1R CRE-luciferase, luminescence, 24 h; GLP-1R form is constitutively active; also: nearly all actives have a fitted effect of over 55% in size
Target sequence (P43220 whole entry, looked up): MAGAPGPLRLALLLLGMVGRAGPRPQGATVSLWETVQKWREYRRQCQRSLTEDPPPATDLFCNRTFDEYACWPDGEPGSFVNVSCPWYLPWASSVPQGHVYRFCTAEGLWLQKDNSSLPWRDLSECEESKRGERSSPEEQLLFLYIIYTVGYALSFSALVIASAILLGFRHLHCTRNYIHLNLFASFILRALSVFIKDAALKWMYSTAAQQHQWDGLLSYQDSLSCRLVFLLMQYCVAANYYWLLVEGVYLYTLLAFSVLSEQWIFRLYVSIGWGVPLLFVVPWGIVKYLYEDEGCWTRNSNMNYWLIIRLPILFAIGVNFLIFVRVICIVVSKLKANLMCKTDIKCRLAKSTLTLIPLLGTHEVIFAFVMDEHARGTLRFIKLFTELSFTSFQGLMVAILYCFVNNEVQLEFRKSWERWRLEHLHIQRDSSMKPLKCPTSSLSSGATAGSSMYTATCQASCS
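Luminescence readout: a drop in cAMP-driven luciferase signal flags inverse agonism at a constitutively active GLP-1R stably expressed in HEK293. Compound exposure lasted 24 hr at 37 deg C, 5% CO2.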
Pin1 inhibitor = human Pin1 inhibition; actives 0.009% (n = 390,000); AID 504891; Pin1 FP peptide displacement, HiFluor488, 10 min; Potency, µM (doses to about 115 µM), most hits filed as inhibitors; Q13526; active = well fitted inhibition curve with a large enough effect in the polarisation, with a control signal flat, not every such curve was filed as active; inconclusive = small, poorly fitted or top-dose-only effect, or effect the other way, or a change in a side signal; inactive = no such curve, though single readings can be large or run the other way; the % refers to the polarisation
Target sequence (Q13526 whole entry, looked up): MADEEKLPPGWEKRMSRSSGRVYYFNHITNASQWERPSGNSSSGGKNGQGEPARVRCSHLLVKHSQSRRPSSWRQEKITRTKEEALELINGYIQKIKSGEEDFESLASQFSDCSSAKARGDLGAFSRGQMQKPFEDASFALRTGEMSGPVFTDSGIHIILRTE
PGK inhibitor = inhibitors of T. brucei phosphoglycerate kinase. P07378. actives 0.043% (n = 380,000). Potency, µM (top dose mostly 57.5 µM), usual class: inhibitors. PGK/GAPDH coupled, Kinase-Glo luminescence, 60 min; also: nearly all actives have a fitted effect of over 60% in size
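Luminescent ATP detection (Kinase-Glo Plus) follows a 60-minute room-temperature incubation, with wells lacking PGK as controls. Buffer: 100 mM TEA (pH 7.6), 5 mM MgCl2, 0.01% Tween-20. Coupling enzyme GAPDH (100 nM final) supplies unstable 1,3-BPG in-well.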
GLP1R cytotox = cytotoxicity counter-screen for GLP-1 receptor inverse agonists; HEK293 cAMP-luciferase reporter cells, luminescence, 24 h; actives 0.13% (n = 410,000); Potency, µM (doses to about 38.3 µM), usual class: inhibitors;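 also: loss of luciferase light is scored as toxicity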
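Luminescence readout: signal drop marks cytotoxicity. Plated cells grew 12 h at 37 °C, 5% CO2, received 23 nL compound for 24 h, then got luciferase reagent, read after 12 min at RT.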
Tb PFK block = T. brucei PFK enzyme inhibition. O15648. T. brucei PFK, ADP-Glo luminescence. Potency, µM (top dose mostly 57.5 µM), actives largely listed as inhibitors. actives 0.17% (n = 330,000). AID 485367; also: nearly all actives have a fitted effect of over 60% in size
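1.25 nM PFK with 0.5 mM F6P and 0.1 mM ATP in 0.1 M TEA pH 8.0, 5 mM MgCl2, incubated 45 min at room temperature; ADP measured by ADP-Glo luminescence; compounds titrated up to 57 uM.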
GLP1R ag = agonists of human GLP-1 receptor; AID 624172; actives 0.007% (n = 380,000); Potency, µM (highest dose often 45.6 µM), usual class: activators; P43220; HEK293 GLP-1R CRE-luciferase, luminescence, 4-6 h; cells express a hypersensitive GLP-1R form
Large screens that a line does not name were inactive. Unless noted, calls follow the shape of the dose curve; as a rule, active = well fitted curve in the direction sought with a large enough effect; inconclusive = small, poorly fitted or top-dose-only effect, or another doubt; inactive = no such curve, though single readings can be large; an effect the other way counts as inactive or inconclusive.

O=C(Cn1cc(SCc2cccc(C(F)(F)F)c2)c2ccccc21)N1CCCCCC1	GLP1R inv ag 7.9µM (no result: Tb PFK block, GLP1R ag)
CCOc1ccccc1NC(=O)Cn1cc(C(=O)c2ccc(Cl)cc2)c(=O)c2ccc(C)nc21	none (no result: Tb PFK block, GLP1R ag)
Clc1ccccc1-c1nc(Nc2ccccc2)nc2ccc(Br)cc12	GLP1R inv ag 10µM (no result: PGK inhibitor, Tb PFK block, GLP1R ag)
O=C(CCCCn1c(=O)c2ccccc2n(CC(=O)Nc2ccc(F)cc2F)c1=O)NCCc1ccccc1	none (no result: Tb PFK block)
CCn1nc(C)c(CN2CCc3c([nH]c4ccccc34)C2C(C)(C)C)c1C (stereo not given)	GLP1R inv ag 7.08µM
Cc1ccc([N+](=O)[O-])cc1N=Nc1c(-c2ccc([N+](=O)[O-])cc2)[nH]n(C(N)=S)c1=O	GLP1R inv ag inconclusive, GLP1R cytotox inconclusive (no result: Pin1 inhibitor)
COc1ccc(C2=CC(=O)C[C@H](c3ccc(Cl)cc3)C2)cc1	GLP1R inv ag inconclusive
COc1ccccc1NC(=O)Nc1nc(CC(=O)NCc2c(F)cccc2F)cs1	GLP1R inv ag inconclusive, GLP1R cytotox inconclusive
CCC(NC(=O)C1(C)CC1(Br)Br)c1ccc(C)cc1 (stereo not given)	GLP1R inv ag inconclusive
O=C1C=C(c2ccc(OC(F)(F)F)cc2)C[C@@H](c2ccc(Cl)cc2)C1	GLP1R inv ag 10µM, Pin1 inhibitor inconclusive, GLP1R cytotox inconclusive
CC(Oc1ccccc1)C(=O)N1CCN(S(=O)(=O)c2ccc(OC(F)(F)F)cc2)CC1 (stereo not given)	none (no result: Pin1 inhibitor, Tb PFK block)
CO/N=C(/CNC(=O)c1ccc(F)cc1)c1ccc(Cl)cc1	GLP1R inv ag 8.9µM
CCN(CC)CCNC(=S)NC(=O)c1cn(-c2ccccc2)nc1-c1ccc(OC)cc1	GLP1R inv ag 5.01µM, GLP1R cytotox inconclusive
CCc1ccc(C2CC(=O)N(c3cccc(C(F)(F)F)c3)C3=C2C(=O)OC3)cc1 (stereo not given)	none (no result: Tb PFK block)
O=C1CC(c2ccccc2)Sc2ccccc2N1Cc1ccccc1F (stereo not given)	GLP1R inv ag 10µM (no result: Tb PFK block)
CCCCCCc1ccc(N2C[C@H](CCCCC)[C@@H](CC(=O)NCc3ccccc3)C2=O)cc1	GLP1R inv ag 4.5µM
CC1(c2ccccc2)NC(=O)N(CC(=O)Nc2ccc3c(c2)CCC3)C1=O (stereo not given)	GLP1R inv ag 10µM
CN(C)c1ccc(/C=N/NC(=O)COc2ccccc2)cc1	none
C[N+](C)(CCCCCC[N+](C)(C)C1c2ccccc2-c2ccccc21)C1c2ccccc2-c2ccccc21	none (no result: GLP1R inv ag, Pin1 inhibitor, PGK inhibitor, GLP1R cytotox, Tb PFK block)
CC1CCCCN1C(=S)NC(=O)c1ccccc1 (stereo not given)	GLP1R inv ag inconclusive, GLP1R cytotox 11µM
O=S(=O)(Nc1cc(Sc2ncn[nH]2)c(O)c2ccccc12)c1ccccc1	GLP1R inv ag inconclusive, Pin1 inhibitor 45µM, GLP1R cytotox inconclusive, Tb PFK block inconclusive
Cc1ccc(S(=O)(=O)NCC(=O)NCC(=O)N(C)Cc2ccc(Br)s2)cc1C	GLP1R inv ag inconclusive (no result: Pin1 inhibitor, Tb PFK block)
CCOc1ccccc1NC(=O)Nc1ccc2c(c1)CCC2	GLP1R inv ag 10µM, Pin1 inhibitor inconclusive
O=C(Nc1ccccc1N1CCCCC1)C1CCN(S(=O)(=O)c2ccccc2C(F)(F)F)CC1	GLP1R inv ag 7.9µM
COC(=O)CNC(c1ccccc1)c1cc(C)ccc1NC(=O)CNC(=O)OCc1ccccc1 (stereo not given)	GLP1R inv ag inconclusive, Pin1 inhibitor inconclusive
O=[S+]([O-])(c1c(F)cccc1F)N1CCN([S+](=O)([O-])c2cccc3nonc23)CC1	none (no result: GLP1R inv ag, PGK inhibitor, GLP1R cytotox, Tb PFK block, GLP1R ag)
O=C(NCc1ccccc1)C(c1ccccc1)n1c(-c2ccncc2)nc2ccccc21 (stereo not given)	none (no result: Pin1 inhibitor, PGK inhibitor, Tb PFK block, GLP1R ag)
Cc1ccccc1OCCNc1cc(N2CC(C)NC(C)C2)ccc1[N+](=O)[O-] (stereo not given)	GLP1R inv ag 7.9µM, GLP1R cytotox inconclusive
CCOC(=O)/C=C1/SCC(=O)N1Cc1ccc(Br)cc1	GLP1R inv ag 5.62µM (no result: Tb PFK block)
CCOc1c(Br)cc(CNC2CCCCCCC2)cc1OC	GLP1R inv ag 3.16µM
COc1ccc(C(=O)C2CCCN(Cc3ccc4nonc4c3)C2)c(OC)c1 (stereo not given)	GLP1R inv ag 10µM
Cc1nc2ccn(Cc3ccccc3)c(=O)c2cc1C(=O)NCc1ccccc1F	GLP1R inv ag inconclusive (no result: Tb PFK block, GLP1R ag)
COc1ccc(C/C(N)=N/OC(=O)c2ccc(Cl)cc2)cc1	none
COc1cccc(C(=O)NC2=NCCS2)c1	GLP1R inv ag inconclusive
CCCOc1ccc(OC(=O)c2ccc(-c3ccc(CCC)cn3)cc2)cc1	Pin1 inhibitor inconclusive (no result: Tb PFK block, GLP1R ag)
Cc1cc(=O)[nH]c(SCC2COC3(CCCCC3)O2)n1 (stereo not given)	none
COc1ccc(Br)cc1CSC(=N)N	GLP1R inv ag inconclusive
Cc1ccc(NC(=O)c2cc(S(=O)(=O)N3CCCC(C)C3)cn2C)c(Br)c1 (stereo not given)	GLP1R inv ag inconclusive (no result: Tb PFK block)
CCc1ccccc1Nc1nn2c(=O)c3ccc(C(=O)NC(C)c4ccccc4)cc3nc2s1 (stereo not given)	GLP1R inv ag 5.6µM (no result: Tb PFK block)
NNC(=O)c1[nH]c2ccc(Br)cc2c1-c1ccccc1	GLP1R inv ag inconclusive
CC(Oc1ccc(F)cc1)C(=O)Nc1sc2c(c1C(=O)NCc1cccnc1)CCCC2 (stereo not given)	GLP1R inv ag 10µM
COc1ccccc1Nc1ncnc2c1c(C)c(C)n2CCCN(C)C	GLP1R inv ag 2.24µM
O=C(Nc1ccc(Cl)cn1)c1ccc(COc2ccccc2Br)o1	GLP1R inv ag inconclusive
COc1ccc(CNC(=O)[C@H](CCSC)NC(=O)N2CCn3c2nc2ccccc23)cc1	GLP1R inv ag 5µM
CC(NC(=O)CN(C)CC(=O)Nc1ccc(Cl)c(C(F)(F)F)c1)c1ccccc1 (stereo not given)	GLP1R inv ag 10µM
NC(=S)NN=C1CCC(C2CCCCC2)CC1 (stereo not given)	GLP1R inv ag 2.2µM, GLP1R cytotox inconclusive (no result: Tb PFK block)
CCc1ccc(NC(=O)c2cnn3ccccc23)cc1	GLP1R inv ag 5.01µM
O=C(c1ccc(Br)cc1)N1CCC(c2nc3ccccc3s2)CC1	GLP1R inv ag inconclusive (no result: Tb PFK block, GLP1R ag)
N#CC1c2ccccc2-c2ccccc2N1C(=O)c1ccccc1 (stereo not given)	GLP1R inv ag 7.08µM (no result: Pin1 inhibitor, Tb PFK block)
CCCCC1CCC(C(=O)Nc2ccccc2N2CCOCC2)CC1 (stereo not given)	GLP1R inv ag 10µM, Pin1 inhibitor inconclusive
Nc1nc(N)c(S(=O)(=O)c2ccccc2)c(Nc2ccc(Br)cc2)n1	GLP1R inv ag inconclusive (no result: Tb PFK block)
O=C(NCc1ccccc1)c1ccc(CN2CCC(Cc3ccccc3)CC2)cc1	GLP1R inv ag 10µM
Clc1ccc(/C=N/Nc2ncnc3ccccc23)cc1Cl	GLP1R inv ag inconclusive, GLP1R cytotox 2.2µM
